PG9 Ab binder – binders of HIV-1 gp120 antibody PG9, primary screen, biochemical, TR-FRET. HIV-1 gp120 / PG9 antibody interaction. TR-FRET gp120-PG9 antibody binding. inhibition, % at 6.7 µM. hit rate 0.43% among 360,000; in the data active = inhibition above about 8.5%
ABCB6 inh 2 – ABCB6 transporter inhibitors, primary screen, K562-ABCB6 cells, flow cytometry, MLPCN library; K562-ABCB6 porphyrin accumulation, 1 h; stronger effect = lower value; fluorescence ratio to DMSO, % at 10 µM; hit rate 0.19% among 360,000; ATP-binding cassette sub-family B member 6 (Homo sapiens), Q9NP58; AID 602162, 2011;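 active = fluorescence ratio to DMSO below 75%, the collection mean minus 3 SD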;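 also: signal is porphyrin accumulated inside mitochondria; 100% equals median channel fluorescence of DMSO control wells; lower ratio means ABCB6 inhibition with less porphyrin fluorescence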
Target sequence (Q9NP58 whole entry, looked up): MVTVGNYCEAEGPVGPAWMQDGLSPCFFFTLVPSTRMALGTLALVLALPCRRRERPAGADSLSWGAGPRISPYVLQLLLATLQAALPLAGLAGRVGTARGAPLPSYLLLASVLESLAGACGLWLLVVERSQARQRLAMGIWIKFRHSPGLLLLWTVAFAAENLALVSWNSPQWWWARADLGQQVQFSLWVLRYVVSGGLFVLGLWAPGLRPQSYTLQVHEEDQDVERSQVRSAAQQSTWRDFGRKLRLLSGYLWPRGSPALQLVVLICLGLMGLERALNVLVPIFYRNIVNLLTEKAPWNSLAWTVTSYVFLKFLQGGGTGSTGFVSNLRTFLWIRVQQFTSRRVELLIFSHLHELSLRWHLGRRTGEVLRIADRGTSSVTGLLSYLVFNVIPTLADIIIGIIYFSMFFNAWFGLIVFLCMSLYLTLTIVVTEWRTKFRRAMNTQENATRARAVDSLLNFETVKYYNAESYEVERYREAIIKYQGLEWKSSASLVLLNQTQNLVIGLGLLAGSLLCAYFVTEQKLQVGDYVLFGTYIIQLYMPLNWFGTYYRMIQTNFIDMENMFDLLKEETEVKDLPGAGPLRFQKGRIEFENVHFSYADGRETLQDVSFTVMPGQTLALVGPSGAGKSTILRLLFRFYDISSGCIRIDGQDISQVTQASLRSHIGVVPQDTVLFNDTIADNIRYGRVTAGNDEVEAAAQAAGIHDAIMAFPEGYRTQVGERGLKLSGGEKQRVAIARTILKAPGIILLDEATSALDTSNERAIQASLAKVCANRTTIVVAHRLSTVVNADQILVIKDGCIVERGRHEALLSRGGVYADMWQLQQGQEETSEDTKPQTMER
Exocytosis inh – LAMP-1 surface exposure blockers, TALL-104 cells – cell-based, flow cytometry, MLPCN library, primary screen. TALL-104 LAMP-1 surface exposure; cells stimulated with thapsigargin and PMA. inhibition, % at 10 µM. hit rate 0.66% among 360,000. AID 651702, 2012;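 active = inhibition above about 55%, limit read from the data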
rCAG RNA binder – binders of r(CAG) RNA repeats, primary screen, biochemical, fluorescence. inhibition, % at 3 µM. AID 651821, 2012. r(CAG) RNA repeat, TO-PRO-1 dye displacement fluorescence. hit rate 1.3% among 370,000;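 active = inhibition above the plate cutoff, the mean of all test compounds on that plate plus 3 SD, cut at about 35% in these data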;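 also: 0% = DMSO alone and 100% = 100 µM mitoxantrone as full dye displacement; higher means more dye released from RNA so lower well fluorescence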
PG9 bind confirm – binders of anti-gp120 antibody PG9, confirmation, biochemical, TR-FRET; hit rate 90% among 1,500; TR-FRET PG9 antibody binding; shares compounds with PG9 Ab binder; inhibition, % at 6.7 µM; in the data active = inhibition above about 9%
PGV04 Ab binding – binders of control antibody PGV04, counter-screen for PG9 antibody binder project, biochemical, TR-FRET, distinct HIV envelope site; shares compounds with PG9 Ab binder; TR-FRET PGV04 antibody-gp120 binding; inhibition, % at 6.7 µM; hit rate 95% among 1,500; AID 651604, 2012; in the data active = inhibition above about 9.5%
Exocytosis CP01 – inhibitors of lytic granule exocytosis, confirmation, TALL-104 cells, flow cytometry, Cherry Pick01; shares compounds with Exocytosis inh; LAMP-1 externalization; stimulated with PMA plus thapsigargin; inhibition, % at 10 µM; hit rate 11% among 1,500; AID 651954, 2012; in the data active = inhibition above about 60%;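 also: 0% = stimulated vehicle wells and 100% = unstimulated wells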
Starred values were filed as active, the others as inactive. Only some compounds are listed: those with a hit (about 2.5% of all), similar ones and a draw of the others.

For CCn1c(O)c(C=Nc2ccc(S(N)(=O)=O)cc2)c(=O)[nH]c1=S the results were PG9 Ab binder 25*, ABCB6 inh 2 97, Exocytosis inh -1, rCAG RNA binder 2, PG9 bind confirm 92* and PGV04 Ab binding 92*.
Screening CC(C)C[C@H]1C(=O)N2CCC[C@H]2[C@]2(O)O[C@](NC(=O)[C@@H]3C=C4c5cccc6[nH]cc(c56)C[C@H]4N(C)C3)(C(C)C)C(=O)N12 returned ABCB6 inh 2 143 and Exocytosis inh 0.
CCC(CO)NC(=O)C1C=C2c3cccc4[nH]cc(c34)CC2N(C)C1 (stereo unspecified) was read as PG9 Ab binder 14*, ABCB6 inh 2 105, Exocytosis inh -2, rCAG RNA binder 6, PG9 bind confirm 12* and PGV04 Ab binding 15*.
`CC[C@@H](CO)NC(=O)[C@@H]1C=C2c3cccc4c3c(cn4C)C[C@H]2N(C)C1` gave PG9 Ab binder -11, ABCB6 inh 2 101, Exocytosis inh 0 and rCAG RNA binder 3.
`O=C1/C(=C\c2cc3c(cc2Cl)OCO3)N2CCC1CC2` gave PG9 Ab binder -2, ABCB6 inh 2 98, Exocytosis inh 3 and rCAG RNA binder 0.
CN1CC2CN(Cc3ccccc3)S(=O)(=O)C2C1 (stereo unspecified) was read as PG9 Ab binder -1, ABCB6 inh 2 102, Exocytosis inh -1 and rCAG RNA binder 1.
For O=C(NCCN1CCC2(CC1)C(=O)NCN2c1ccccc1)c1ccccc1F the results were PG9 Ab binder 0 and rCAG RNA binder 2.
Screening CC(C)CNC(=O)c1c(N)n(Cc2ccc3c(c2)OCO3)c2nc3ccccc3nc12 returned PG9 Ab binder 0, ABCB6 inh 2 102, Exocytosis inh 56*, rCAG RNA binder 3 and Exocytosis CP01 81*.
For O=C1NCN(c2ccccc2)C12CCN(C(c1nnnn1Cc1ccccc1)C1CC1)CC2 (stereo unspecified) the results were PG9 Ab binder 0, ABCB6 inh 2 98, Exocytosis inh -4 and rCAG RNA binder 1.
Screening NS(=O)(=O)c1ccc(N=Cc2c(O)n(C3CCCCC3)c(=O)n(C3CCCCC3)c2=O)cc1 returned PG9 Ab binder 0, ABCB6 inh 2 93, Exocytosis inh 24 and rCAG RNA binder 9.
Screening Cn1cc(/C=C2\C(=O)NC(=O)N(c3ccccc3)C2=O)c2ccccc21 returned PG9 Ab binder 11*, ABCB6 inh 2 97, Exocytosis inh -4, rCAG RNA binder 0, PG9 bind confirm 7 and PGV04 Ab binding 20*.
CC[C@@H](CO)NC(=O)[C@@H]1C=C2c3cccc4[nH]cc(c34)C[C@H]2N(C)C1 was read as PG9 Ab binder 16*, ABCB6 inh 2 99, Exocytosis inh 1, rCAG RNA binder 5, PG9 bind confirm 21* and PGV04 Ab binding 33*.
For O=C1/C(=C\c2ccc(Cl)cc2Cl)N2CCC1CC2 the results were PG9 Ab binder -3, ABCB6 inh 2 89, Exocytosis inh 65*, rCAG RNA binder -1 and Exocytosis CP01 -12.
For O=C(NCCN1CCC2(CC1)C(=O)NCN2c1ccccc1)c1ccc(F)cc1 the results were PG9 Ab binder -1 and rCAG RNA binder -3.
Screening CCCOC(=O)COc1cc(C)cc2oc(=O)c3c(c12)CCC3 returned PG9 Ab binder 9.9*, ABCB6 inh 2 102, Exocytosis inh 2, rCAG RNA binder 0, PG9 bind confirm 23* and PGV04 Ab binding 30*.
CCCNC(=O)c1c(N)n(Cc2ccc3c(c2)OCO3)c2nc3ccccc3nc12 was read as ABCB6 inh 2 102 and Exocytosis inh 19.
CC1CC2(C)C(=CC1=O)CCC1C3CCC(C)(O)C3(C)CC3OC312 (stereo unspecified) was read as PG9 Ab binder -1, ABCB6 inh 2 96, Exocytosis inh -5 and rCAG RNA binder -1.
Screening CCn1c(O)c(C=NCc2ccccc2)c(=O)[nH]c1=S returned PG9 Ab binder 11*, ABCB6 inh 2 101, Exocytosis inh 2, rCAG RNA binder 0, PG9 bind confirm 28* and PGV04 Ab binding 37*.
Screening COc1ccc2c(c1O)-c1c(OC)c(OC)cc3c1[C@H](C2)N(C)CC3 returned PG9 Ab binder -2, ABCB6 inh 2 99, Exocytosis inh -2 and rCAG RNA binder -1.
Screening CN(C)CCN(CC1CCCN(Cc2ccccc2F)C1)C(=O)Cc1ccccc1F (stereo unspecified) returned PG9 Ab binder -3, ABCB6 inh 2 101, Exocytosis inh 34 and rCAG RNA binder -12.
Screening CCCCCn1c(=O)c(C(=O)Nc2ccccc2S(N)(=O)=O)c(O)c2ccccc21 returned PG9 Ab binder 69*, ABCB6 inh 2 96, Exocytosis inh 2, rCAG RNA binder 12, PG9 bind confirm 79* and PGV04 Ab binding 83*.
`COc1ccc(CC(=O)N(CCN(C)C)CC2CCCN(Cc3ccccc3F)C2)cc1` (stereo unspecified) gave PG9 Ab binder -1, ABCB6 inh 2 95, Exocytosis inh 63*, rCAG RNA binder 10 and Exocytosis CP01 -12.
CCCN1CCc2cccc3c2[C@H]1Cc1ccc(O)c(O)c1-3 was read as ABCB6 inh 2 102, Exocytosis inh 101* and Exocytosis CP01 27.
`COC(=O)C1=C(c2ccc(C(C)=O)cc2)C[C@@H]2CC[C@H]1N2C(=O)NC1CCCCC1` gave PG9 Ab binder -1, ABCB6 inh 2 99, Exocytosis inh 65*, rCAG RNA binder -3 and Exocytosis CP01 -13.
`Cc1cccc(NP(=O)(Oc2ccccc2)Oc2ccccc2)c1C` gave PG9 Ab binder -2, ABCB6 inh 2 100, Exocytosis inh 58*, rCAG RNA binder -5 and Exocytosis CP01 -11.
Cc1cccc(-n2c(O)c(C=Nc3ccc(S(N)(=O)=O)cc3)c(=O)[nH]c2=O)c1 was read as PG9 Ab binder 1, ABCB6 inh 2 96, Exocytosis inh 1 and rCAG RNA binder 1.
`O=C(NCCN1CCC2(CC1)C(=O)NCN2c1ccccc1)c1ccc(Cl)cc1` gave PG9 Ab binder 0 and rCAG RNA binder 1.
CCn1c(O)c(C=Nc2ccc(S(N)(=O)=O)cc2)c(=O)n(CC)c1=S was read as PG9 Ab binder 54*, ABCB6 inh 2 100, Exocytosis inh 0, rCAG RNA binder 17, PG9 bind confirm 69* and PGV04 Ab binding 86*.

Screening data from PubChem.
